# Whole data set: some 33,000 sequences, median “E-score (-0.5 to 0.5)” near -0.054, cut for the highest 2% near 0.35. For the sample, the highest values were picked, then their nearest neighbours and some sequences at random.
# Target: T1, Stb5 (UniProt P38699)
# T1 sequence: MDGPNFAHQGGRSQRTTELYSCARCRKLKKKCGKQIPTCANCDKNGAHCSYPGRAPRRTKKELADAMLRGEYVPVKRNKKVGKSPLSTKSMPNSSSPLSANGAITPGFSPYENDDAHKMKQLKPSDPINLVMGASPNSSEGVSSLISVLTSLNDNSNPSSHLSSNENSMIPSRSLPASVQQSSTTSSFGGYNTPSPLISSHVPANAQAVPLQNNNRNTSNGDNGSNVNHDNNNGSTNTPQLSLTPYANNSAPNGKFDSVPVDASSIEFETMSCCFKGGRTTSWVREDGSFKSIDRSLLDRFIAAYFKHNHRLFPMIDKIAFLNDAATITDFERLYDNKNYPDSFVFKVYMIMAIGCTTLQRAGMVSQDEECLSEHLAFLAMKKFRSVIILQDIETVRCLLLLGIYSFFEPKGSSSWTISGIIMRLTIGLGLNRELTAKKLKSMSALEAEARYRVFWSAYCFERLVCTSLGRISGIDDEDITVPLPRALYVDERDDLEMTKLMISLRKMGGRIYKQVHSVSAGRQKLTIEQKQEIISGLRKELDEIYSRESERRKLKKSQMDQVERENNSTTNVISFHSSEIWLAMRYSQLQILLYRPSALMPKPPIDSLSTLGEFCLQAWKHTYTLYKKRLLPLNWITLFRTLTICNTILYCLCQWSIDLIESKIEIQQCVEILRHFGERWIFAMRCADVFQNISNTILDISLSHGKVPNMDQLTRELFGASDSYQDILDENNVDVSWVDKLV
# Assay: PBM E-score (8-mer binding enrichment) (E-score (-0.5 to 0.5)); higher = stronger / more preferred TF binding
# Settings: protein concentration: 200 nM; construct: GST-full length
# In short: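 For each ungapped eight-base word taken together with its reverse complement, the Universal PBM Analysis Suite assigned an E-score. Binding data came from GST-tagged yeast transcription factors, applied at about 100-200 nM, on universal all-10-mer Agilent arrays made double-stranded by primer extension. Fluorescent anti-GST marked bound protein, and scans were normalised with masliner.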
row,Sequence,PBM E-score
1,CGGTCCTA,0.448
2,AGCGGATA,0.286
3,AGGCACCA,-0.0686
4,CTCTGCCA,-0.235
5,AACCGCCG,0.362
6,GATATAGA,-0.162
7,GCGGCGGA,0.333
8,GAACGTTC,-0.114
9,AGTCGTAG,-0.232
10,ACAGCGGG,0.332
11,AGACCGCG,0.297
12,GACCGTCC,0.21
13,CGACGGTA,0.352
14,CAAGAGAC,-0.146
15,AAGACCGC,0.443
16,TAGCTTCA,-0.214
17,GGGTGCGA,-0.0506
18,ACGCCGCT,0.383
19,AGTACCCG,0.0305
20,GACCGAAC,0.145
21,CGGGCCGC,0.195
22,CCGGGTTC,0.24
23,CCGCTACG,0.355
24,CATGACCA,-0.378
25,AAGCTGAA,-0.152

row,Sequence,PBM E-score
1,GGACTCAC,0.0404
2,TACTACAA,-0.0615
3,AATCGCCC,-0.00317
4,CGACCCGC,0.198
5,GTCCTCTA,-0.159
6,GGTGTTAC,0.4
7,CGTCCGAC,0.281
8,AGCCGGCC,0.111
9,AGTCTGTG,-0.27
10,CAGCCGCC,0.0327
11,TGGCGCCA,0.0517
12,ATTACCGA,0.38
13,AATTGCCG,0.354
14,CGGGCCGA,0.327
15,CGCGGGGC,0.321
16,CTTTAAGA,0.0831
17,ATGCCCAA,-0.116
18,CCAGGAGG,-0.238
19,TAAAAAGA,0.046
20,ACGGCGAG,0.043
21,AGCGGTAC,0.347
22,CGAATTGA,-0.12
23,CAGTCCGG,0.189
24,CGTCGGTC,0.325
25,TATAGGCA,-0.262

row,Sequence,PBM E-score
1,CGGTTCAG,-0.0792
2,ACACCGTG,0.416
3,GGGTTTCA,0.19
4,ACTTGCAA,-0.00221
5,ACCACCGA,0.357
6,GGCGGAAA,0.227
7,AGGGCGCC,-0.0741
8,TTCTCAAA,-0.128
9,ACACCGAG,0.369
10,CCGACAAG,0.266
11,CCCGCCGC,0.347
12,ACAGTAAT,-0.154
13,AATTGAAA,-0.198
14,CACCGCCG,0.405
15,ACCTGACA,-0.145
16,AGGAATTA,-0.00087
17,CACCGATG,0.357
18,CGTCGGCA,0.334
19,ACCGATAG,0.167
20,ACGGTGCC,0.372
21,AACCGTTA,-0.101
22,ACCGGGGC,0.359
23,ATCCCCGA,0.374
24,CTCCATAC,-0.0338
25,CCGCGGAG,0.298

row,Sequence,PBM E-score
1,CGGCGACG,0.194
2,AGACGGAC,0.331
3,ACGCCGCG,0.361
4,CGCACCGC,0.352
5,GGCGGTCA,0.342
6,GTTTCTAA,0.0616
7,AGGTAACA,-0.111
8,TGTATTAA,-0.0825
9,CAGCGTAG,-0.0828
10,TCGCTAGA,-0.243
11,CTCACCGA,0.248
12,CGAGTTTA,0.179
13,ACGGACCA,0.237
14,CGATAACC,0.16
15,GGGGGTAA,0.248
16,CGGAAGTC,0.204
17,CACACCGA,0.344
18,ACGGGTAG,-0.0642
19,CCGACGGC,0.372
20,AAGAGTGC,-0.0116
21,ATAGCCGA,0.216
22,GTATGGTA,-0.168
23,CGGACTCC,0.231
24,ATTCGCGG,0.171
25,GGTGGACA,0.00374

row,Sequence,PBM E-score
1,ACTCCGCA,0.259
2,AAATGCCG,0.435
3,CGAGTTAC,-0.104
4,AACTCCCG,0.248
5,GGCCACGA,0.111
6,AAGTCTGC,-0.211
7,CATAGAGG,-0.173
8,AGTGTTAC,-0.0686
9,ACCTTTGC,-0.0619
10,AACACCAT,0.0943
11,AGGACTTC,-0.196
12,GAACCTTC,-0.201
13,AGGTGTGA,0.00067
14,AGTCGGAA,0.221
15,GCCAGCGC,-0.00309
16,CGTCATGA,-0.0111
17,CCCCGACC,0.355
18,CCACTAGG,-0.166
19,GATCTAAC,-0.143
20,GAAACCCA,0.0284
21,CTGACCAA,-0.176
22,AAGTGAAC,-0.129
23,TATGTGAA,-0.344
24,ATAACCCA,-0.157
25,CGTCCGGC,0.275

row,Sequence,PBM E-score
1,GTGGGTTA,-0.0789
2,AAGACCGG,0.418
3,AGGTGGTA,0.165
4,AGTTCCGG,0.333
5,ATCGCCTC,-0.271
6,GGGTTATA,0.257
7,GGGTGTTA,0.25
8,GGCACCCA,-0.036
9,CTACTCCC,-0.0111
10,CGGTCGTC,0.0319
11,GGTCGGAA,0.251
12,CACCGTTC,0.368
13,AAGTAGCG,0.0894
14,ATCTTTTA,0.034
15,GCACCGGA,0.338
16,AAAGACCG,0.448
17,GCAGTTCA,-0.151
18,AGCTGTTC,-0.207
19,GCGGGGGA,0.261
20,ACGGTGCG,0.281
21,CGGAGGGC,-0.0349
22,CCCATTAG,-0.361
23,CGACCCGA,0.117

# Source: the supplement of paper PMC3334620
